One experiment concerns Klebsiella pneumoniae. Particulars: Concentration 32 ug.mL-1;; ASSAY_TEST Inhibition of Bacterial Growth; detection method Absorption (OD600); MEDIA CAMHB; plate type 384well; NBS; CORNING #3640; time 18 hr.
The test system of a further experiment is Candida albicans. Particulars: Concentration 32 ug.mL-1; ASSAY_TEST Inhibition of Fungal Growth; detection method Absorption (OD530).
The subject of the next experiment is Cryptococcus neoformans. Particulars: Concentration 32 ug.mL-1; ASSAY_TEST Inhibition of Fungal Growth; detection method Resazurin; Absorption (OD600-OD570); plate type 384well; NBS; CORNING #3640. On the technique in general: Alamar Blue is a resazurin reagent that responds to reducing activity.

Potency and affinity values are given separately.

In the case of `COc1cc(NC(=O)Cn2nc3c(SC4CCCCC4)nccn3c2=O)cc(OC)c1`, the figures for the Inhibition in the experiment with Klebsiella pneumoniae, in the experiment on Candida albicans and in the experiment with Cryptococcus neoformans were 18.11%, 13.52% and -27.94%, respectively.
On the same counts, the results for `Cc1cccc(Oc2nccn3c(=O)n(CC(=O)Nc4ccccc4C(F)(F)F)nc23)c1C` are 10.49%, -0.97% and -7.67%.
On the same counts, the results for `O=C(CSc1nnc2c(=O)n(Cc3ccc(F)cc3)ccn12)NCC1CCCO1` (stereo not given) are 11.7%, 1.72% and -16.29%.
On the same counts, the results for `CCc1ccc(NC(=O)Cn2nc3ccc(SC4CCCCC4)nn3c2=O)cc1` are 3.55%, 2.46% and -12.68%.
For `Cc1nnc2ccc(S(=O)(=O)N(Cc3cccc(F)c3)c3ccc(F)cc3)cn12`, the Inhibition with Klebsiella pneumoniae is reported as 4.75%; in the experiment with Candida albicans, 1.87%; with Cryptococcus neoformans, -9.68%.
On the same counts, the results for `Cc1ccc(Oc2nccn3c(=O)n(CC(=O)NCc4ccccc4Cl)nc23)cc1` are 6.19%, 1.69% and -7.33%.
On the same counts, the results for `Cc1cc(C)c(NC(=O)CSc2nc3ccccc3n3c(C)nnc23)c(C)c1` are 10.14%, 1.31% and -7.76%.
For `COc1cc(OC)c(NC(=O)Cn2nc3c(Oc4ccc(C)cc4)nccn3c2=O)cc1Cl` the same measures were 2%, 2.42% and -3.76%.
Turning to `O=C(CSc1nnc2ccc(C(=O)NCc3ccccc3)cn12)Nc1ccccc1Br`, the Inhibition with Klebsiella pneumoniae is recorded as 13.28%; in the experiment on Candida albicans it was 5.15%; with Cryptococcus neoformans, -20.85%.
On the same counts, the results for `CCc1ccc(N(Cc2ccc(C)cc2)S(=O)(=O)c2cccn3c(CC)nnc23)cc1` are 2.26%, 5.38% and -7.79%.
On the same counts, the results for `Cc1ccccc1Oc1nc2ccccc2n2c(=O)n(CC(=O)Nc3ccccc3C(F)(F)F)nc12` are 7.22%, 11.93% and -23.01%.
For `Cc1cc2nn(CC(=O)Nc3ccc(F)cc3C)c(=O)n2c(Nc2ccc(F)cc2)n1` the same measures were 7.08%, 9.27% and -2.95%.
Consider `COc1cccc(-n2ccn3c(SCc4ccc(C)cc4)nnc3c2=O)c1`, for which the Inhibition is recorded as 12.94% with Klebsiella pneumoniae, 3.44% in the experiment on Candida albicans and -15.83% in the experiment with Cryptococcus neoformans.
Regarding `Cc1ccc(NC(=O)Cn2nc3c4c5c(sc4ncn3c2=O)CCCC5)cc1C`, the results for the Inhibition in the experiment with Klebsiella pneumoniae, in the experiment with Candida albicans and in the experiment on Cryptococcus neoformans were 7.59%, 3.92% and -29.29%, respectively.
On the same counts, the results for `COC(=O)c1ccc(NC(=O)Cn2nc3ccc(Sc4ccc(C)cc4)nn3c2=O)cc1` are 13.07%, 2.46% and -10.13%.
For `COc1ccc(-c2cc3c4nnc(SCC(=O)Nc5cccc(C#N)c5)n4ccn3n2)cc1`, the Inhibition is given as 2.25% in the experiment with Klebsiella pneumoniae, 13.14% in the experiment with Candida albicans and -16.67% with Cryptococcus neoformans.
For `CCc1ccc(Cn2c(=O)c3sccc3n3c(SCc4cccc(C(F)(F)F)c4)nnc23)cc1` the same measures were 8.34%, 1.88% and -21.14%.
On the same counts, the results for `COc1cc(NC(=O)Cn2nc3c4c5c(sc4ncn3c2=O)CCCC5)cc(OC)c1OC` are 9%, 0.11% and -14.64%.
For `Cc1cc(C)c(NC(=O)Cn2nc3ccc(SC4CCCCC4)nn3c2=O)c(C)c1` the same measures were 7.83%, 19.78% and -14.71%.
Consider `O=c1c2sccc2n2c(SCc3cccc(C(F)(F)F)c3)nnc2n1Cc1cccs1`, for which the Inhibition is given as 1.3% in the experiment on Klebsiella pneumoniae, 16.7% with Candida albicans and -17.87% with Cryptococcus neoformans.
For `COc1ccc(-n2ccn3c(-c4ccc([N+](=O)[O-])cc4)nnc3c2=O)cc1Cl` the same measures were 9.41%, 5.76% and -13.11%.
For `Cc1cc2nn(CC(=O)Nc3cccc(F)c3)c(=O)n2c(Nc2ccc(F)c(C)c2)n1` the same measures were 7.53%, 6.76% and -7%.
On the same counts, the results for `O=C(Cn1nc2ccc(SC3CCCCC3)nn2c1=O)Nc1ccc(F)c(F)c1` are 13.05%, 13.65% and -16.79%.
Turning to `CCc1ccc(N(Cc2cc(F)cc(F)c2)S(=O)(=O)c2cccn3c(C)nnc23)cc1`, the results for the Inhibition with Klebsiella pneumoniae, in the experiment on Candida albicans and in the experiment with Cryptococcus neoformans were 2.59%, 0.73% and -2.77%, respectively.
On the same counts, the results for `O=C(Cn1nc2c3cc(-c4ccc(F)cc4)nn3ccn2c1=O)Nc1ccc2c(c1)OCCO2` are 11.81%, 2.29% and -25.22%.
Take `Cc1ccc(NC(=O)c2ccc3nnc(SCC(=O)Nc4ccc(Br)cc4)n3c2)cc1`: the Inhibition in the experiment on Klebsiella pneumoniae is recorded as 8.72%; with Candida albicans, 1.55%; with Cryptococcus neoformans it was -17.05%.
On the same counts, the results for `Cc1ccc(-c2ccc3nn(CC(=O)Nc4ccc(Cl)cc4F)c(=O)n3n2)cc1` are 13.29%, -0.74% and -20.92%.
On the same counts, the results for `CC(C)Sc1ccc2nn(CC(=O)Nc3ccc(Cl)cc3F)c(=O)n2n1` are 7.97%, 16.98% and -18.57%.
On the same counts, the results for `Cc1nnc2c(SCC(=O)Nc3ccc4c(c3)OCCO4)nc3ccccc3n12` are 9.06%, 1.7% and -7.59%.
For the compound `O=c1n(Cc2cccc(Br)c2)nc2ccc(-c3ccccc3)nn12`, the Inhibition with Klebsiella pneumoniae is listed as 10.27%; in the experiment with Candida albicans, 5.28%; in the experiment on Cryptococcus neoformans, -13.38%.

One may read the Inhibition as the change of the read-out against control, counted positive when it falls.

The record behind these values is ChEMBL document CHEMBL4513146, “CO-ADD screening of Karazin Kharkiv National University (Ukraine) compounds”.
